# PubChem BioAssay (NCI)
# The panel holds about 83,000 compounds, 20% with a hit somewhere; the sample as a whole holds those more often.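 The test compound was applied at a single concentration to cells in 96-well plates for 48 hours, and percent growth was recorded.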 A number with no mark means an inactive call. Calls of active or inactive are those of the source. How the source made its calls: active means growth percent below 10; inactive means the rest.
# Tested on: OVCAR-5 ovarian
# Assay: NCI-60 one-dose screen, 48 h (100 = growth as untreated, 0 = no growth, -100 = all killed)
# Settings: 10 µM unless noted
row,SMILES,growth
1,Nc1cc2ccccc2c(=O)n1NC(=O)c1ccc(I)cc1,98.1%
2,CC(=O)Nc1cccc(Nc2nc(N[C@H]3CCCc4ccccc43)c3ccccc3n2)c1,103%
3,CCN(CC)C(=O)N/C(N)=N/c1nc2ccccc2s1,72.4%
4,O=C(O)c1cccc(-c2ccc(/C=N/NC(=O)c3[nH]c4ccc(Br)cc4c3-c3ccccc3)o2)c1,107%
5,NS(=O)(=O)c1ccc(-n2cc(-c3cccc(NC(=O)c4cc(C(F)(F)F)cc(C(F)(F)F)c4)c3)nn2)cc1,70.5%
6,C[C@H](Nc1nc(NCCc2ccccc2)nc2ccccc12)c1ccccc1,-92.2% (active)
7,C(=C\c1cc(/C=C/c2ccccc2)c2ccccc2n1)/c1ccccc1,136%
8,C=C1CC[C@@H]2[C@]3(C)COC(c4cn(-c5ccccc5)nc4-c4ccccc4)O[C@@H]3CC[C@@]2(C)[C@@H]1C/C=C1/C(=O)OC[C@H]1O (stereo partly drawn),-50.5% (active)
9,N#Cc1c(-c2cccc3ccccc23)cc(-c2cccc(OCC(=O)O)c2)[nH]c1=O,89.9%
10,O=C(/C=C/c1cccc(OCc2ccc(F)cc2)c1)c1nc2ccccc2[nH]1,122%
11,CCOC(=O)C1=C(N)N(c2ccccc2)C2=C(C(=O)CC(C)(C)C2)C1c1cccc(Cl)c1Cl (stereo not drawn),87.6%
12,CC(C)c1ccc2c(N)c(C(=O)Nc3ccc(C(F)(F)F)cn3)sc2n1,89.9%
13,COc1ccc2cc([C@H](C)C(=O)N/N=C/c3ccc(Br)cc3)ccc2c1,100%
14,CC(=O)Oc1ccccc1C(=O)[Se]CC(=O)Nc1cccc(C(F)(F)F)c1,-30.9% (active)
15,COc1ccc(NC(=O)c2sc3nc(C(C)C)ccc3c2N)cc1,83.2%
16,CC1=C(C(=O)OCc2ccccc2)C(c2c(O)cc(O)cc2O)n2c(nc3ccccc32)N1 (stereo not drawn),73.6%
17,N#Cc1ccc(/C=N/NC(=O)c2[nH]c3ccc(Br)cc3c2-c2ccccc2)o1,15.9%
18,CC1=C(C(=O)OC(C)C)C(c2cccc(O)c2)NC(=S)N1 (stereo not drawn),104%
19,COc1cc(-c2ccc(/C=N/NC(=O)c3[nH]c4ccc(Br)cc4c3-c3ccccc3)s2)cc(OC)c1OC,101%

row,SMILES,growth
1,COc1cc(/C=C/C(=O)c2nnn(-c3ccc(Cl)cc3)c2C)cc(OC)c1OC,47.8%
2,CC1=C(C(=O)OCc2ccccc2)C(c2ccc(-n3cncn3)cc2)n2c(nc3ccccc32)N1 (stereo not drawn),79.3%
3,COc1cc(-c2cc(-c3cccc(OCC(=O)O)c3)[nH]c(=O)c2C#N)cc(OC)c1OC,96.8%
4,CSc1ccc(C(=O)Nc2ccc3nn(/C(C#N)=C/c4ccccn4)nc3c2)cc1,-86.2% (active)
5,CSc1ccc(NC(=O)c2ccc3nn(/C(C#N)=C/c4ccccn4)nc3c2)cc1,-87.6% (active)
6,CC1CCCCN1CCCNC(=O)N/C(N)=N/c1nc2ccccc2s1 (stereo not drawn),38.2%
7,O=C(O)c1ccc(-c2ccc(/C=N/NC(=O)c3[nH]c4ccc(Br)cc4c3-c3ccccc3)s2)cc1,35.5%
8,CSc1ccccc1NC(=O)c1ccc2nnn(/C(C#N)=C/c3ccccn3)c2c1,-95% (active)
9,Clc1cccc(Cl)c1/C=C/c1cc(/C=C/c2ccc(Br)cc2)c2ccccc2n1,97.4%
10,C=C1CC[C@@H]2[C@]3(C)COC(c4cn[nH]c4-c4ccc(OC)cc4)O[C@@H]3CC[C@@]2(C)[C@@H]1C/C=C1/C(=O)OCC1O (stereo partly drawn),-27.1% (active)
11,CSc1ccc(C(=O)Nc2ccc3nnn(/C(C#N)=C/c4ccccn4)c3c2)cc1,-77.4% (active)
12,CC(=O)Nc1cccc(Nc2nccc(N[C@@H](C)c3ccccc3)n2)c1,34.2%
13,O=C(N/N=C/c1ccc(-c2ccc(O)cc2)s1)c1[nH]c2ccc(Br)cc2c1-c1ccccc1,18.7%
14,COc1cc(CNC(=O)/C=C/c2ccc3c(c2)OCO3)ccc1OCc1cn(-c2cccc(C(F)(F)F)c2)nn1,36.6%
15,O=C(O)c1ccc(-c2ccc(/C=N/NC(=O)c3[nH]c4ccc(Br)cc4c3-c3ccccc3)o2)cc1,75.9%
16,CCCCOc1ccc(NC(=O)c2sc3nc(C)ccc3c2N)cc1,20.1%
17,Cc1ccc2c(N)c(C(=O)Nc3ccc(-c4ccccc4)cc3)sc2n1,71%
18,COc1ccc2nc(Nc3cccc(NC(=O)c4ccc(CN5CCCN(C)CC5)c(C(F)(F)F)c4)c3)ccc2c1,-84.5% (active)
19,N#Cc1c(-c2cccnc2)cc(-c2ccc3ccccc3c2)[nH]c1=O,106%
